For five compounds, outcome and AC50 results are on record in PubChem BioAssay (EPA / NIEHS).

Where “and” joins values, the source holds several entries; their conditions need not be identical. Equal entries are not always repeated. A structure can be active in one record and inactive in another. Calls of active or inactive are those of the source. How the source made its calls: active means hit-call score of the fitted dose curve at least 0.9, where 1 is the maximum; inactive means score below 0.9.

Read-out in assay [1]: Interleukin 2 (IL2), IL2 (gene 3558)
Put plainly: BSK_BT_xIL2: BioMAP Diversity Plus: BT Assay for Interleukin 2 (IL2) Biomarker Activity (AID 2284245). To be noted: primary human B cells with PBMC. The method, boiled down: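 Human B cells co-cultured with PBMC, exposed to test chemical for 24 h. Secreted IL-2 quantified by Luminex xMAP bead immunoassay; activity fitted in the positive direction relative to DMSO vehicle baseline.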

Read-out in assay [2]: Basic fibroblast growth factor (bFGF), FGF2 (gene 2247)
Put plainly: BSK_MyoF_bFGF: BioMAP Diversity Plus: MyoF Assay for Basic fibroblast growth factor (bFGF) Biomarker Activity (AID 2284246). The following applies: primary human lung fibroblasts. An outline of the steps:
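Human lung fibroblasts were dosed with chemicals and bFGF was quantified by ELISA 24 h later. Activity was fitted in the gain-of-signal direction relative to DMSO as negative control and baseline. Parallel SRB total-protein staining tracked overt cytotoxicity.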

Read-out in assay [3]: Collagen IV, COL4A1 (gene 1282)
Put plainly: BSK_MyoF_CollagenIV: BioMAP Diversity Plus: MyoF Assay for Collagen IV Biomarker Activity (AID 2284247). The following applies: primary human lung fibroblasts. The method, boiled down:
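Primary human lung fibroblasts were exposed to test chemicals and sampled 24 h after dosing. Collagen IV levels were measured by ELISA and fitted in the positive direction against DMSO as negative control and baseline.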

Read-out in assay [4]: Plasminogen activator inhibitor-1 (PAI1), SERPINE1 (gene 5054)
Put plainly: BSK_MyoF_PAI1: BioMAP Diversity Plus: MyoF Assay for Plasminogen activator inhibitor-1 (PAI1) Biomarker Activity (AID 2284256).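 On outcome: PAI-1 protein level measured by ELISA in fibroblast cultures; PAI-1 read 24 h after compound addition.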 The following applies: primary human lung fibroblasts. An outline of the steps:
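In this multiplexed primary-cell system, fibroblasts from human lung received compound for 24 h before ELISA detection of PAI-1; overt toxicity was checked by SRB (0.1%, TCA-fixed, 560 nm) in parallel wells.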

Read-out in assay [5]: Interleukin-8 (IL8), CXCL8 (gene 3576)
Put plainly: BSK_MyoF_IL8: BioMAP Diversity Plus: MyoF Assay for Interleukin-8 (IL8) Biomarker Activity (AID 2284261). To be noted: primary human lung fibroblasts. The method, boiled down: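 DMSO-normalised, upward-fitted IL-8 ELISA signal; human lung fibroblasts, 24 h chemical treatment.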

Read-out in assay [6]: Decorin, DCN (gene 1634)
Put plainly: BSK_MyoF_Decorin: BioMAP Diversity Plus: MyoF Assay for Decorin Biomarker Activity (AID 2284265). To be noted: primary human lung fibroblasts. An outline of the steps: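 In this multiplexed fibroblast system, secreted or surface decorin is detected by ELISA one day after dosing, with increases scored against the DMSO vehicle.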

The nature of assay [7]: BSK_MyoF_SRB: Viability Assessment in the BioMAP Diversity Plus: MyoF Assay (AID 2284267).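 Further: total protein by SRB absorbance in parallel cultures as cytotoxicity measure.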 The following applies: primary human lung fibroblasts. An outline of the steps:
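Human lung fibroblasts dosed with chemical and assessed 24 h later for overt cytotoxicity in parallel cultures. Total protein quantified by sulforhodamine B staining (0.1% SRB after 10% TCA fixation), read at 560 nm, analysed in positive direction versus DMSO baseline.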

Read-out in assay [8]: Matrix Metallopeptidase 1 (MMP1), MMP1 (gene 4312)
Put plainly: BSK_MyoF_MMP1: BioMAP Diversity Plus: MyoF Assay for Matrix Metallopeptidase 1 (MMP1) Biomarker Activity (AID 2284268). The following applies: primary human lung fibroblasts. The method, boiled down: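 Fibroblasts from human lung receive compound for 24 h before ELISA quantitation of MMP1. DMSO serves as baseline, and the endpoint is fitted for signal gain.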

Read-out in assay [9]: Monokine induced gamma interferon (MIG), CXCL9 (gene 4283)
Put plainly: BSK_KF3CT_MIG: BioMAP Diversity Plus: KF3CT Assay for Monokine induced gamma interferon (MIG) Biomarker Activity (AID 2284248). The following applies: primary human keratinocytes with fibroblasts. The method, boiled down: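 MIG in dosed human skin co-cultures was measured by ELISA at 24 h, relative to DMSO.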

Read-out in assay [10]: Vascular cell adhesion molecule 1 (VCAM1), VCAM1 (gene 7412)
Put plainly: BSK_BF4T_VCAM1: BioMAP Diversity Plus: BF4T Assay for Vascular cell adhesion molecule 1 (VCAM1) Biomarker Activity (AID 2284249). The following applies: primary human bronchial epithelial cells with fibroblasts. An outline of the steps:
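Human bronchial epithelial cell and dermal fibroblast co-culture exposed 24 h. VCAM-1 measured by ELISA; parallel SRB total-protein staining for cytotoxicity. Fitted in positive direction relative to DMSO.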

Read-out in assay [11]: Collagen I, COL1A1 (gene 1277)
Put plainly: BSK_hDFCGF_CollagenI: BioMAP Diversity Plus: hDFCGF Assay for Collagen I Biomarker Activity (AID 2284250). To be noted: primary human foreskin fibroblasts. The method, boiled down:
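Primary human foreskin fibroblasts (hDFCGF system) exposed to chemical for 24 h; Collagen I measured by ELISA. Activity fitted in the positive direction relative to DMSO baseline, with SRB total-protein staining in parallel cultures for overt cytotoxicity.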

Read-out in assay [12]: Interferon-inducible T-cell alpha chemoattractant (ITAC), CXCL11 (gene 6373)
Put plainly: BSK_hDFCGF_ITAC: BioMAP Diversity Plus: hDFCGF Assay for Interferon-inducible T-cell alpha chemoattractant (ITAC) Biomarker Activity (AID 2284251). The following applies: primary human foreskin fibroblasts. The method, boiled down:
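Primary human foreskin fibroblasts (hDFCGF system) treated for 24 h; I-TAC quantified by ELISA. Gain-direction fitting versus DMSO; parallel SRB staining of total protein flagged overt cytotoxicity.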

Read-out in assay [13]: Plasminogen activator inhibitor-1 (PAI1), SERPINE1 (gene 5054)
Put plainly: BSK_KF3CT_PAI1: BioMAP Diversity Plus: KF3CT Assay for Plasminogen activator inhibitor-1 (PAI1) Biomarker Activity (AID 2284252). The following applies: primary human keratinocytes with fibroblasts. An outline of the steps: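 Human primary keratinocyte/foreskin fibroblast co-culture was dosed with compound and sampled at 24 h. PAI-1 was quantified by ELISA, with activity fitted in the positive direction relative to DMSO vehicle as baseline.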

Read-out in assay [14]: Interleukin-8 (IL8), CXCL8 (gene 3576)
Put plainly: BSK_KF3CT_IL8: BioMAP Diversity Plus: KF3CT Assay for Interleukin-8 (IL8) Biomarker Activity (AID 2284254). The following applies: primary human keratinocytes with fibroblasts. An outline of the steps:
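Using parallel SRB-stained cultures to flag overt toxicity, the study quantified IL-8 by ELISA in human keratinocyte–foreskin fibroblast co-cultures 24 h after dosing, with DMSO as negative control and baseline.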

Read-out in assay [15]: Macrophage Inflammatory Protein-1 Alpha (MIP1a), CCL3 (gene 6348)
Put plainly: BSK_IMphg_MIP1a: BioMAP Diversity Plus: IMphg Assay for Macrophage Inflammatory Protein-1 Alpha (MIP1a) Biomarker Activity (AID 2284255). To be noted: primary human endothelial cells with macrophages. The method, boiled down:
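Co-culture of human venular endothelial cells and macrophages exposed to compounds for 24 h; MIP-1a measured by ELISA relative to DMSO. Cytotoxicity assessed in parallel cultures by sulforhodamine B total-protein staining at 560 nm.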

Read-out in assay [16]: CD69, CD69 (gene 969)
Put plainly: BSK_IMphg_CD69: BioMAP Diversity Plus: IMphg Assay for CD69 Biomarker Activity (AID 2284257). The following applies: primary human endothelial cells with macrophages. An outline of the steps: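 Human venular endothelial cells co-cultured with macrophages; CD69 quantified by ELISA 24 h after compound addition. Activity fitted in the positive direction relative to DMSO baseline; cytotoxicity tracked in parallel cultures via SRB total-protein staining.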

Read-out in assay [17]: Eotaxin 3, CCL26 (gene 10344)
Put plainly: BSK_BF4T_Eotaxin3: BioMAP Diversity Plus: BF4T Assay for Eotaxin 3 Biomarker Activity (AID 2284258). To be noted: primary human bronchial epithelial cells with fibroblasts. The method, boiled down: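 Co-culture of human bronchial epithelial cells and dermal fibroblasts, exposed to chemicals for 24 h versus DMSO. Eotaxin-3 quantified by ELISA; cytotoxicity checked in parallel cultures by sulforhodamine B total-protein staining.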

Read-out in assay [18]: Monocyte Chemoattractant Protein-1 (MCP1), CCL2 (gene 6347)
Put plainly: BSK_BF4T_MCP1: BioMAP Diversity Plus: BF4T Assay for Monocyte Chemoattractant Protein-1 (MCP1) Biomarker Activity (AID 2284259). The following applies: primary human bronchial epithelial cells with fibroblasts. The method, boiled down:
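Co-culture of bronchial epithelial cells and dermal fibroblasts dosed with chemical; MCP-1 measured by ELISA 24 h later. Activity fitted in positive direction versus DMSO; cytotoxicity checked by SRB staining in parallel cultures.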

Read-out in assay [19]: CD90, THY1 (gene 7070)
Put plainly: BSK_BF4T_CD90: BioMAP Diversity Plus: BF4T Assay for CD90 Biomarker Activity (AID 2284262). To be noted: primary human bronchial epithelial cells with fibroblasts. The method, boiled down:
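Co-culture of human bronchial epithelial cells and dermal fibroblasts, 24 h compound exposure. Cell-surface CD90 measured by ELISA relative to DMSO; parallel SRB total-protein staining for cytotoxicity.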

Read-out in assay [20]: KRT18 (gene 3875)
Put plainly: BSK_BF4T_Keratin818: BioMAP Diversity Plus: BF4T Assay for Keratin 818 Biomarker Activity (AID 2284266). The following applies: primary human bronchial epithelial cells with fibroblasts. The method, boiled down: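 Co-culture of human bronchial epithelial cells and dermal fibroblasts, chemical exposure 24 h. Keratin 8/18 measured by ELISA; positive-direction fit vs DMSO. SRB total protein run in parallel cultures for cytotoxicity.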

Take `CCCCOCCOP(=O)(OCCOCCCC)OCCOCCCC`: the result in assay [1], in assay [2], in [3], in assay [5], in [6] and in [7] was inactive. The outcome in assay [8] was inactive. In addition, in assay [4], the AC50 – broadly, the midpoint of the concentration-response curve, whichever way the signal moves – was 0.0918 µM (active).
As for `OCC(F)(F)OC(F)(F)C(F)(F)OC(F)(F)C(F)(F)OC(F)(F)F`, the half-maximal activity concentration (AC50) was 53.9 µM (active) and 23.4 µM (active) in [1]; 58.5 µM (active) and 45.8 µM (active) in assay [9]; 43.8 µM (active) and 44 µM (active) in [13]; 46.5 µM (active) and 50.9 µM (active) in [14]; 21.2 µM (active) in [15]; 20.9 µM (active) in [4]. Also, the AC50 in assay [16] is 48.6 µM (active) and 7.29 µM (active); in assay [17], 49.2 µM (active); in [18], 44.8 µM (active) and 22.6 µM (active); in [7], 21.9 µM (active) and 21.6 µM (active); in [8], 19.9 µM (active) and 18.3 µM (active). In addition, the result in assay [2], in [3], in assay [10], in assay [11], in assay [12] and in [15] was inactive. In addition, the outcome in [4], in [17], in assay [5], in assay [19], in assay [6] and in assay [20] was inactive.
As for `CCOP(=S)(NC(C)C)Oc1ccccc1C(=O)OC(C)C` (stereo not given), the AC50 in assay [1] was 20 µM (active). For the same compound, the outcome in assay [2], in [3], in assay [4], in assay [5], in [6] and in assay [7] was inactive. Further, the result in assay [8] was inactive.
`C=CC(=O)OCC(CC)(COC(=O)C=C)COC(=O)C=C`: the AC50 is 2.34 µM (active) in assay [1]; 4.36 µM (active) in assay [2]; 2.87 µM (active) in assay [3]; 2.7 µM (active) in assay [4]; 5.17 µM (active) in assay [5]; 3.09 µM (active) in assay [6]. Also, the values for the AC50 in assay [7] and in assay [8] were 2.91 µM (active) and 3.88 µM (active), respectively.
Turning to `N#Cc1cc([N+](=O)[O-])ccc1N`, the result in [1], in assay [2], in assay [3], in [4], in assay [5] and in assay [6] was inactive. Besides, the outcome in [7] and in assay [8] was inactive.
